PubChem BioAssay (EPA / NIEHS)
Activity calls are given as the source filed them. How the source made its calls: active means hit-call score of the fitted dose curve at least 0.9, where 1 is the maximum; inactive means score below 0.9.

read-out: HGF (gene 3082); assay: LTEA_HepaRG_HGF: Life Technologies and Expression Analysis (LTEA) Assay for Hepatocyte Growth Facto (HGF) using HepaRG (AID 2283505); conditions: mRNA level, 48 h; actives raise or lower the signal
Protocol: LTEA_HepaRG is a cell based, multiplexed-readout assay that uses HepaRG, a human liver cell line, with measurements taken at 48 hours after chemical dosing on a 96-well plate.LTEA_HepaRG_HGF is one of 102 assay component(s) measured in the LTEA HepaRG cell culture assay. It is a marker of Cell proliferation, survival, death.Data from the assay component LTEA_HepaRG_HGF was analyzed into 1 endpoint. This assay endpoint, LTEA_HepaRG_HGF, was analyzed with bidirectional fitting relative to DMSO as the negative control and baseline of activity. Using a type of inducible reporter, measures of mRNA induction for gain or loss-of-signal activity can be used to understand regulation of transcription factor activity. To generalize the intended target to other relatable targets, this assay endpoint is annotated to the growth factor intended target family, where the subfamily is hepatocyte growth factor.
A total of 1060 chemcials from the ToxCast library were tested in eight-point concentration-response experiments. Cell culture and cytotoxicity assays were conducted at Thermo Fisher Scientific's Custom Services facility (Madison, WI). A single lot of human HepaRG cells (Thermo Fisher Scientific, Frederick, MD) was used for the cell culture experiments. 96-well format collagen type I coated plates of human HepaRG cells were prepared using established methods. Briefly, cryopreserved HepaRG cells were thawed, plated at a density of approximately 100,000 cells/well in HepaRG Thaw, Plate, and General Purpose media (HPRG770, Thermo Fisher Scientific), and incubated for 48 hours. 0.5% DMSO was selected as vehicle control to balance the requisite need of DMSO in HepaRG cultures to maintain differentiation (for example, baseline metabolism, proportions of hepatocytes vs. cholangiocytes), while enabling further hepatic receptor pathway activation (for example, PXR and CAR) in response to chemical exposure. 48 hours after plating, the culture medium was replaced with HepaRG Serum-Free Incudtion Media. Cells were exposed to each test chemical in duplicate and maintained in CO2 incubators for another 48 hours. Chemical plates were thawed to room temperature and 200x concentrations of treatment groups were prepared. 8-point conentration-reponse curves were made with the highest exposure at 100 uM, followed by half-log dilutions, all in 0.5% DMSO. Each test plate contained variouse controls, induction positive controls (1mM phenobarbital), cytotoxicity positive controls ([…] aflatoxin B1), vehicle controls (0.5% DMSO), and total lysis controls (0.5% DMSO). Cell morphology images were taken using an Essen IncuCyte FLR automated microscope, with six 96-well plates imaged in about 24 minutes. Images were captured and exported and JPEG files. Spent culture media was transfered to black-well plates for the LDH assay, and remaining media was sorted at -80 C for later use. Cells were treated with RLT buffer and frozen until shipped for gene expression analysis. Total RNA was isolated from the cell suspension in 75 uL of Buffer RLT (Qiagen, Germantown, MD 20874) by Quintiles/Expression Analysis (Durham, NC) using a custom isolation procedure. Total RNA from each plate well was transferred to a preamplification plate. Fluidigm's 96.96 Dynamic ArrayTM (Fluidigm, Amsterdam, the Netherlands) technology was used for gene expression analyses by quantitative reverse transcription polymerase chain reaction (qRT-PCR, performed by Quintiles/Expression Analysis, Durham, NC)89. Standard TaqManTM Assays (Applied Biosystems/ThermoFisher Scientific, Foster City, CA) were used to assess the expression of 93 genes selected based on their selectivity and sensitivity to important hepatic receptors known to be modulated by environmental chemicals; importance in human hepatocyte functionality; and hepatotoxicity. […]

SMILES | outcome | AC50
Oc1ccc2c(c1)OC[C@@H](N1CCC(O)(c3ccc(F)cc3)CC1)[C@H]2O | inactive | 
COCCOCCOC |  | 1.5 µM (active)
O=c1[nH]cc(F)c(=O)[nH]1 | inactive | 
C=CCc1ccc(O)c(OC)c1 | inactive | 
COc1cc(C=O)ccc1O | inactive | 
CCCCCCCCCCO | inactive | 
C[Si]1(C)O[Si](C)(C)O[Si](C)(C)O[Si](C)(C)O1 | inactive | 
Cc1cccc([N+](=O)[O-])c1C | inactive | 
O=C(O)Cc1ccccc1Nc1c(Cl)cccc1Cl | inactive | 
COc1ccc(C)cc1N | inactive | 
Nc1ccc2c(c1)C(=O)c1ccccc1C2=O | inactive | 
Cc1ccc(C)c(O)c1C | inactive | 
O=[N+]([O-])C(CO)(CO)CO | inactive | 
Cc1ccccc1Cl | inactive | 
Cc1ccc(N(C)C)cc1 | inactive | 
C=CCOC(=O)c1ccccc1C(=O)OCC=C | inactive | 
c1cc(-c2ccncc2)ccn1 | inactive | 
CC(C)(C)c1cc(O)c(C(C)(C)C)cc1O | inactive | 
COCCOC[C@H](CC1(C(=O)NC2CCC(C(=O)O)CC2)CCCC1)C(=O)Oc1ccc2c(c1)CCC2 (stereo not given in full) | inactive | 
Oc1ccc2ccccc2c1N=Nc1ccccc1 | inactive | 

SMILES | outcome | AC50
Cc1oc(-c2ccccc2)nc1CCOc1cccc2c1ccn2CCC(=O)O | inactive | 
COc1ccc(S(=O)(=O)N2C(=O)[C@@](c3ccccc3OC)(N3C[C@H](O)C[C@H]3C(=O)N(C)C)c3cc(Cl)ccc32)c(OC)c1 |  | 85.5 µM (active)
CCOc1ccc2c(c1)C(C)=CC(C)(C)N2 | inactive | 
Cc1cc(NC(=O)C(=O)O)cc(C)c1Oc1ccc(O)c2c1CCC2 | inactive | 
CCCCCCCCCCCCCCCC | inactive | 
NS(=O)(=O)c1cc2c(cc1Cl)NCNS2(=O)=O | inactive | 
Cc1c(C(=O)O)c(O)cc2c1C(=O)c1c(O)c([C@@H]3O[C@H](CO)[C@@H](O)[C@H](O)[C@H]3O)c(O)c(O)c1C2=O | inactive | 
CCCCCCC(=O)OCC | inactive | 
Nc1ccc(S(=O)(=O)c2ccc(N)cc2)cc1 | inactive | 
O=C(O)CCCCC(=O)O | inactive | 
CCCCCCCCCCCCCO | inactive | 
Cc1cccc(C)c1O | inactive | 
Cc1cccc(Nc2cc(Cl)nc(SCC(=O)O)n2)c1C | inactive | 
CC1(C)CC(N=C=O)CC(C)(CN=C=O)C1 (stereo not given) | inactive | 
Cc1ccc(Cl)cc1 | inactive | 
NCC1(Cc2noc(=O)[nH]2)CCCCC1 | inactive | 
Nc1ccccc1N | inactive | 
NCCO | inactive | 
CNCc1cc(F)ccc1Oc1ccc(Cl)c(Cl)c1 |  | 86.6 µM (active)
COc1ccc2c(c1)c(CC(=O)O)c(C)n2C(=O)c1ccc(Cl)cc1 | inactive | 
